Source: PubChem BioAssay
Only some compounds are listed: those with a hit (about 2.4% of all), similar ones and a draw of the others.
PLC-beta3 inh = blocks human PLC-beta3 enzyme activity; Q01970; Purified PLC-beta3, fluorogenic substrate, fluorescence; inhibition, % at 12.2 µM; 370,000 compounds, 0.18% hits; AID 720704;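 also: 0% = median of compound wells on plate and 100% = full blocker control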
UHRF1 binding = blocks human UHRF1 binding to methylated DNA; Q96T88; UHRF1 binding to methylated oligo, TR-FRET; inhibition, % at 4.4 µM; 370,000 compounds, 0.75% hits; in the data active = inhibition above about 21%;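 also: UHRF1 SRA domain binding a hemimethylated CpG hairpin DNA probe; 0% = median of test compound wells and 100% = reference inhibitor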
MBD2 inh = blocks human MBD2 binding to methylated DNA. Q9UBB5. TR-FRET, MBD2 binding to methylated oligonucleotide. inhibition, % at 4.4 µM. 370,000 compounds, 0.31% hits. AID 686964; in the data active = inhibition above about 13%
Target sequence (Q9UBB5 whole entry, looked up): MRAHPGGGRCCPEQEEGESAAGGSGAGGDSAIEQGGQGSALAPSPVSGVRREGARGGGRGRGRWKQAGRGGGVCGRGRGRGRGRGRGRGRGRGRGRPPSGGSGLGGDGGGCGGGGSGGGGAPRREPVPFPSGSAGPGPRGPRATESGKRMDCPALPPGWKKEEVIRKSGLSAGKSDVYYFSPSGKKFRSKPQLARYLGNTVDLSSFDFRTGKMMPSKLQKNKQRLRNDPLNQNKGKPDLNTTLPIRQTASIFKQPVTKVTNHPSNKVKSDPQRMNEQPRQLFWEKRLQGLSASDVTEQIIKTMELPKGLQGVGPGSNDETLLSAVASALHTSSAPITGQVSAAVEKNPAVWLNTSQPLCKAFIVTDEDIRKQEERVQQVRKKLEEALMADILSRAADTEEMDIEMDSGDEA
PLC-gamma1 inh = blocks human PLC-gamma1 enzyme activity; P19174; AID 720700; 370,000 compounds, 0.84% hits; purified PLC-gamma1, fluorogenic substrate, fluorescence; inhibition, % at 12.2 µM; in the data active = inhibition above about 9.5%
LEDGF integ inh = blocks HIV-1 LEDGF/p75-dependent DNA integration; inhibition, % at 3.7 µM; AID 743269; 370,000 compounds, 0.64% hits; TR-FRET IN-LEDGF/p75 DNA integration, Eu/Cy5;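 active = inhibition above the screen-wide mean plus 3 SD, cut at about 13% in these data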;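 also: signal is the Cy5 over europium emission ratio at 671 and 618 nm; 0% = plate median of compound wells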
PLCgamma1 ctr = counter-screen for PLC-beta3 inhibitors: inhibitors of human PLC-gamma1 | AID 743258 | 3,300 compounds, 3.1% hits | inhibition, % at 12.3 µM | shares compounds with PLC-gamma1 inh | purified PLC-gamma1, fluorogenic substrate, fluorescence; in the data active = inhibition above about 9.5%
PLCb3 confirm = human PLC-beta3 inhibition, confirmation | shares compounds with PLC-gamma1 inh | purified PLC-beta3, fluorogenic substrate fluorescence | inhibition, % at 12.3 µM | 3,300 compounds, 1% hits
* marks the source's active call; other numbers are inactive results; / = not tested or not shown; ! = not active in a repeat. Rule as the data show it, unless noted: active = inhibition above about 11%; inactive = the rest.

SMILES	PLC-beta3 inh	UHRF1 binding	MBD2 inh	PLC-gamma1 inh	LEDGF integ inh	PLCgamma1 ctr	PLCb3 confirm
CCOC(=O)Nc1ccc2c(c1)[C@@]1(CC(=O)N(CC(C)C)C1c1ccccc1)C(=O)N2C (stereo partly drawn)	-5	1	-1	-6	-2	/	/
NC(=O)c1ccc(NC(=O)COC(=O)CC2CC3CCC2C3)cc1 (stereo not drawn)	1	-2	0	-1	-4	/	/
CCCCNC(=O)C1(C)CCCCN1C(=O)c1cc2ccccc2s1 (stereo not drawn)	13*	0	-6	5	3	-1	4
Cc1cc(NC(=O)CCC2CCCC2)no1	1	0	0	1	1	/	/
O=C(NCc1ccc(F)cc1)c1cc2c(s1)CCCC2	15*	0	-2	16*	4	5	11*
CCCN1CCN(CCCNC(=O)C(CC)n2nc(C)c3sc4ccccc4c3c2=O)CC1 (stereo not drawn)	-10	-6	2	1	-1	/	/
Cc1ccc(Cn2nnc3c(=O)[nH]c(C4CCN(S(=O)(=O)c5ccc(F)cc5)CC4)nc32)cc1	0	2	5	9.8*	-1	-3	-3
Cc1[nH]c2ccccc2c1C(=O)C(=O)N1CCN(c2ccccc2F)CC1	0	2	4	15*	-2	-3	0
COc1ccc(CN2C(C(=O)NC3CCCC3)CSCCS2(=O)=O)cc1 (stereo not drawn)	2	2	7	4	-2	/	/
Nn1cnnc1SCC(=O)N(C1CCCCC1)C1CCCCC1	6	3	-3	11*	6	-5	-1
C/C(=N/NC(=O)c1ccc(C)s1)c1cccc(NC(=O)COc2ccc(Cl)cc2Cl)c1	-2	3	-1	4	0	/	/
O=C(OCc1ccccc1Cl)c1cccnc1Cl	8	-4	-1	14*	3	-8	-2
O=C(NC1CCCCN(Cc2cccc(C(F)(F)F)c2)C1=O)c1ccc(F)cc1 (stereo not drawn)	-3	0	2	0	4	/	/
O=C(NCCc1ccccc1)OCc1cn(Cc2ccccc2F)nn1	1	2	0	2	3	/	/
COc1nc(N(C)C)nc(N(OC)S(=O)(=O)c2ccccc2Cl)n1	-67	-1	0	0	-1	/	/
CC(C)NCC(O)c1ccc(NS(C)(=O)=O)cc1 (stereo not drawn)	1	-2	2	-1	2	/	/
O=C(NC1C2CC3CC(C2)CC1C3)C1CCCCC1 (stereo not drawn)	1	5	3	16*	1	-7	-3
C=CC(=O)NC1CCCCN(C(C)C)C1=O (stereo not drawn)	0	1	1	0	0	/	/
Nc1nc(-c2cccs2)c(-c2cccs2)s1	-104	-5	2	-82	0	/	/
O=C(O)c1cccc(NC(=S)NC(NC(=O)c2cccc([N+](=O)[O-])c2)C(Cl)(Cl)Cl)c1 (stereo not drawn)	7	2	-7	11*	11	-6	-5
COc1ccc(CCNC(=O)CN2C(=O)COc3ccc(S(=O)(=O)N4CCOCC4)cc32)cc1OC	-5	6	-3	11*	2	-7	0
O=C(/C=C/c1ccc([N+](=O)[O-])cc1)NC1CC2CCC1C2 (stereo not drawn)	10	3	4	14*	9	7	5
CCOC(=O)C1CCCN(Cc2ccccc2C)C1 (stereo not drawn)	4	1	0	1	-1	/	/
O=S1(=O)C=CCN1Cc1cn(Cc2ccccc2)nn1	2	4	-4	0	3	/	/
CS(=O)(=O)N1CCC(Oc2ccccc2C(=O)NC2CCOC2)CC1 (stereo not drawn)	7	2	-5	12*	-1	-8	-3
SMILES	PLC-beta3 inh	UHRF1 binding	MBD2 inh	PLC-gamma1 inh	LEDGF integ inh	PLCgamma1 ctr	PLCb3 confirm
CCC1CCc2sc(C(=O)OCC(=O)N(CCOC)c3c(N)n(Cc4ccccc4)c(=O)[nH]c3=O)cc2C1 (stereo not drawn)	-11	-1	-2	0	0	/	/
CC1Cc2nc(SCC(=O)Nc3ccc(F)cc3F)n(C)c(=O)c2S1 (stereo not drawn)	7	0	-6	13*	4	-7	-4
O=C(NC12CC3CC(CC(C3)C1)C2)c1ccc(S(=O)(=O)N2CCOCC2)cc1	12*	2	-7	5	-1	6	0
COc1ccc(C2C3=C(CC(C)(C)CC3=O)Oc3ncn(CCCn4ccnc4)c(=N)c32)cc1 (stereo not drawn)	0	1	4	0	-4	/	/
O=C(NCC(=O)N1CCc2ccccc2C1)c1ccc(Cl)cc1Cl	2	-3	-8	12*	5	-8	-3
Cc1ccc(S(=O)(=O)N2CCN(CC(=O)NC3CCCc4ccccc43)CC2)cc1C (stereo not drawn)	5	1	0	11*!	5	-3	0
O=C(CN(Cc1ccc(F)cc1)S(=O)(=O)c1ccc(S(=O)(=O)N2CCOCC2)cc1)Nc1ccccc1	11*	4	-4	8	2	-5	-2
CN(c1ccccc1C(=O)Nc1cccc([N+](=O)[O-])c1)S(C)(=O)=O	2	0	-1	9.9*	1	-6	-1
CCCC(=O)N1CCC[C@]2(CC[C@H](CCC#N)O2)C1	-3	0	0	-1	-4	/	/
C=CCn1c(SCC(=O)Nc2ccc(F)cc2)nnc1-c1cnccn1	-4	0	-1	-3	-1	/	/
COCc1cn(-c2ccc3c(c2)[C@@]2(CC(=O)N(C)C2c2ccccc2)C(=O)N3CC(C)C)nn1 (stereo partly drawn)	2	-2	4	1	5	/	/
O=C1c2cccnc2C(=O)N1c1ccccc1-c1ccccc1	-2	2	7	12*	1	-4	-4
COc1ccc(N2CCN(CCNC(=O)c3ccc(NC(=O)C4CCCO4)cc3)CC2)cc1 (stereo not drawn)	5	0	-1	11*	2	4	2
CCOc1ccc(/C=C(\C)C(=O)c2c(C)cc(C)[nH]c2=O)cc1	5	-2	-8	12*	3	1	-8
O=C1C=C(c2ccc3ncccc3c2)C[C@@H](c2ccc(Cl)cc2)C1	0	0	4	11*	3	0	-1
COc1ccccc1CCn1cnc(-c2ccc(Br)cc2)c1CC(C)C	-2	-3	-6	2	1	/	/
CCOC(=O)CC1(CCc2ccccc2)Oc2ccccc2N1S(=O)(=O)c1ccc(C)cc1 (stereo not drawn)	5	-2	-1	12*	2	-2	0
O=C(CCCCCCN1C(=O)c2ccccc2C1=O)Nc1nccs1	2	-2	1	2	0	/	/
